The sample as a whole holds a higher share of hits than the screen did.
Shiga inhibitor = blocks Shiga toxin action in Vero cells; Vero cells, Shiga toxin protein synthesis inhibition reporter; inhibition, % at 38.7 µM; 290,000 tested, 9.2% active; in the data active = inhibition mostly above about 28%, no sharp cut-off; inactive = mostly below about 43%; note: 0% is about no effect
NS1 function inh = blocks influenza NS1 protein function; Potency, µM (doses to about 46.1 µM), for the others: at the highest dose activity, positive = more growth; 270,000 tested, 0.4% active; AID 2326; calls by dose curve; note: potency is the fitted concentration of half-maximal effect; actives are rising curves; nearly all actives have a fitted effect of over 50% in size
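OD600 was taken as the measure of yeast growth restored by compound in an NS1-expressing S. cerevisiae strain. Cells had been washed out of glucose medium and diluted 1:100 into galactose -URA medium, pH 6.0.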
AmpC detergent = AmpC beta-lactamase inhibition with detergent present | P00811 | AmpC hydrolysis of nitrocefin, absorbance 480 nm, 0.01% Triton | Potency, µM (doses to about 114 µM), for the others: at the highest dose activity change, negative = inhibition, most hits filed as inhibitors | 370,000 tested, 0.041% active;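 note: potency is the fitted concentration of half-maximal effect; 0% = no-compound wells and -100% = no-enzyme wells; nearly all actives have a fitted effect of over 25% in size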
Target sequence (P00811 whole entry, looked up): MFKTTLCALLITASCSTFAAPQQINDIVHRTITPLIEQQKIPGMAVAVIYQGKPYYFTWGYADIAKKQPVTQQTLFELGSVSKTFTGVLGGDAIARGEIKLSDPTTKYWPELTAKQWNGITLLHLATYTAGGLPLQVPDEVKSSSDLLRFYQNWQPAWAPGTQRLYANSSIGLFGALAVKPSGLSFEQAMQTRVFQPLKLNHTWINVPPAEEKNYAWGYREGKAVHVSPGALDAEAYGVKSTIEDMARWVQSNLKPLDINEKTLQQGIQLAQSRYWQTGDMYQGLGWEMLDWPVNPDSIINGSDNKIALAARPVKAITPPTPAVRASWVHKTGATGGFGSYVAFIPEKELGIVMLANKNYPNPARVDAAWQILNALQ
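AmpC (5.3 nM in the dispensed reagent) in 20 mM phosphate pH 7.0 with 0.01% (detergent screen) or 0.0001% Triton X-100 was preincubated with compounds for 15 min at room temperature. Nitrocefin was then added from an 800 uM solution, and hydrolysis was followed at 480 nm.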
Cycloheximide cs = counter-screen for Shiga toxin inhibitors: cycloheximide protein synthesis inhibition; cell reporter, cycloheximide protein synthesis inhibition counterscreen; AID 2314; 300,000 tested, 12% active; max response, %; in the data active = max response mostly above about 13%, no sharp cut-off; inactive = mostly below about 14%; note: read at 38.3 µM for the half of the compounds with a filed dose; 0% is about no effect
AmpC no deterg = inhibitors of E. coli AmpC beta-lactamase without detergent. 330,000 tested, 0.52% active. AID 485341. Potency, µM (top dose mostly 57.1 µM), without a hit: at the highest dose activity change, negative = inhibition, usual class: inhibitors. P00811. AmpC nitrocefin hydrolysis, absorbance 480 nm, 0.0001% Triton;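 note: potency is the fitted concentration of half-maximal effect; plate controls were no compound for no effect and no enzyme for full effect; nearly all actives have a fitted effect of over 20% in size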
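AmpC (5.3 nM in the dispensed reagent) in 20 mM phosphate pH 7.0 with 0.01% (detergent screen) or 0.0001% Triton X-100 was preincubated with compounds for 15 min at room temperature. Nitrocefin was then added from an 800 uM solution, and hydrolysis was followed at 480 nm.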
The depositor's hits bear a star; ? = inconclusive; / = not tested or not shown. Unless noted, calls come from the whole dose curve; as a rule, active = well fitted curve in the direction sought with a large enough effect; inconclusive = small, poorly fitted or top-dose-only effect, or another doubt; inactive = no such curve, though single readings can be large; an effect the other way counts as inactive or inconclusive.

SMILES	Shiga inhibitor	NS1 function inh	AmpC detergent	Cycloheximide cs	AmpC no deterg
C=CCn1cccc(C(=O)Nc2ccc(F)cc2)c1=O	63*	-4%	0%	39*	-14%
CN(c1ccc(C(=O)NCCSCc2c(F)cccc2Cl)cc1)S(C)(=O)=O	-7	-4%	0%	-10	-9%
N/C(Cc1cccs1)=N\OC(=O)COc1ccccc1Cl	119*	0%	-8%	60*	-8%
CCc1nc(SCc2ccc(OC)c(Br)c2)n[nH]1	69	-2%	-1%	10	-17%
N#Cc1cc2c(nc1SCc1cccnc1)CCCCC2	130*	-118%	-2%	17	/
CCOC(=O)/C(=N/Nc1ccccc1)N1CCCc2ccccc21	16	17%	18%	1	25µM*
O=C(CN1C(=O)COc2ccccc21)N1CCN(C2CCCCC2)CC1	-3	13%	7%	-4	-20%
Brc1ccc(/C=N/Nc2ccccn2)cc1	182*	/	0%	40*	-18%
COc1ccccc1NS(=O)(=O)c1cc(NC(=O)C2CC2)ccc1N1CCOCC1	18	0%	-1%	2	-10%
O=C(CCSCc1ccc(Cl)cc1)N1CCN(c2ccccc2F)CC1	/	/	9%	/	/
CC1CN(CC(=O)Nc2ccccc2Sc2ccccc2)CC(C)O1 (stereo not given)	-11	-29%	-2%	-1	180%
CCOC(=O)Cn1c(=O)oc2cc(S(=O)(=O)NCCCc3ccccc3)ccc21	11	-10%	?	-2	-9%
Cc1cc(Br)ccc1NCc1ccccn1	67*	-7%	-6%	31*	1%
O=C(CCC(=O)OCC(=O)c1ccc(Cl)cc1)Nc1ccc(Oc2ccccc2)cc1	/	/	-8%	/	/
O=C(CSc1nnnn1-c1ccccc1Cl)Nc1ccc2c(c1)OCCO2	84*	-17%	-2%	46*	32µM*
Clc1cccc(CN2CCSCC2)c1	/	17%	-5%	-3	-12%
COc1ccc(/C=C/C(=O)c2ccc3c4c(cccc24)CC3)cc1	46	14%	-13%	9	-15%
Cn1c(NC(=O)/C=C/c2ccccc2)cc(=O)n(C)c1=O	31	-10%	-2%	34*	-7%
CC(C)COc1ccccc1C1CC(=O)Nc2cc3c(cc21)OCO3 (stereo not given)	/	/	12%	/	/
CC(=O)Nc1ccc2nc(NC(=O)COc3ccccc3C)sc2c1	35	/	1%	50*	-2%
CCn1c(-c2ccccc2)csc1=Nc1ccc(O)cc1	82*	/	-9%	48*	-53%
N#CCSc1nnc(COc2ccc3ccccc3c2)o1	93*	-49%	-20%	67*	13%
O=C1NC(=O)N(c2ccc(Cl)cc2)C(=O)/C1=C\c1ccc(Sc2nc3ccccc3[nH]2)o1	-5	7%	-8%	-3	18µM*
Cc1ccc(NC(=O)c2ccc(Cl)c(N3C(=O)C=CC3=O)c2)cc1	81*	-192%	-2%	57*	-37%
c1ccc2c(NCCc3c[nH]c4ccccc34)c3ccccc3nc2c1	24	-2%	-4%	-11	?
SMILES	Shiga inhibitor	NS1 function inh	AmpC detergent	Cycloheximide cs	AmpC no deterg
Clc1ccccc1/C=N/c1cc(-c2ccccc2)nn1-c1ccccc1	52*	?	-9%	33*	-32%
CC(=O)N(C)/C=C1\Sc2ccccc2C1=O	42	-143%	4%	17*	-33%
Cc1ccc(Nc2nc(N)nc(-c3oc4ccccc4c3C)n2)cc1	46*	-2%	-1%	23*	-13%
Cc1cccc(CNC(=O)CSCc2cnn(-c3ccccc3)c2-n2cccc2)c1	/	/	16%	/	/
O=C(COc1ccc(Cl)cc1)Nc1ncccn1	35*	-2%	3%	34*	-10%
Cc1ccc(-n2ncc3c2CC(C)(C)CC3NC(=O)c2c(C)noc2C)cc1 (stereo not given)	6	-1%	-1%	16	86%
O=[N+]([O-])O[C@H]1CO[C@H]2[C@@H]1OC[C@H]2O	1	/	/	-4	/
CSc1ccccc1OCc1cc(C(=O)NC(C)CCn2cccn2)no1 (stereo not given)	16	-12%	-7%	18	60%
COc1ccc(OC)c2c1C(=O)C(Cl)=C(Cl)C2=O	13	-83%	-5%	15*	-3%
O=C(COc1ccccc1O)N1CCN(C(=O)c2ccco2)CC1	-21	-7%	?	1	-15%
CCC(CC)c1nnc(NC(=O)c2ccc3ccccc3n2)s1	105*	3%	-8%	38*	4%

High-throughput results as filed in PubChem BioAssay.
